From PubChem BioAssay (EPA / NIEHS)
Values joined by “and” are separate entries in the source; they are usually repeats but may differ in a detail not shown here. Identical values can stand only once. Inconclusive results are not listed. Some compounds were tested as several samples or in several runs, with calls that do not always agree. Active and inactive are the calls of the source. How the source made its calls, unless noted: active means hit-call score of the fitted dose curve at least 0.9, where 1 is the maximum; inactive means score below 0.9.

Tests used:
[1] = biological target: human Thyroid Receptor alpha (THRa1), THRA (gene 7067) (UniProt P10827); experiment: ATG_THRa1_TRANS: Attagene TRANS-FACTORIAL HepG2 Assay for human Thyroid Receptor alpha (THRa1) (AID 2283014; active means hit-call score of the fitted dose curve at least 0.9, where 1 is the maximum)
Summary of the method: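 Transcripts from GAL4-UAS-driven reporters, measured after 24 h compound exposure by RT-PCR plus capillary electrophoresis of 6-FAM-labeled fragments, were fitted for gain of signal relative to DMSO. Cells: transiently transfected HepG2 expressing NR-Gal4 chimeras.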

[2] = read-out: E-selectin (Homo sapiens) (UniProt P16581); experiment: BSK_3C_Eselectin: BioMAP Diversity Plus: 3C Assay for Eselectin Biomarker Activity (AID 2283015); conditions: primary human endothelial cells (HUVEC); actives raise or lower the signal
Summary of the method: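 E-selectin ELISA readout, fitted bidirectionally relative to DMSO, taken 24 h post-dosing in HUVEC cultures of the 3C system. Overt cytotoxicity tracked with sulforhodamine B staining of parallel wells.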

[3] = read-out: Interleukin-1 alpha (IL1a), IL1A (gene 3552); experiment: BSK_BE3C_IL1a: BioMAP Diversity Plus: BE3C Assay for Interleukin-1 alpha (IL1a) Biomarker Activity (AID 2283016); conditions: primary human bronchial epithelial cells; actives raise or lower the signal
Summary of the method: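 BE3C primary human bronchial epithelium; cpd 24 h; IL-1a by ELISA; bidirectional fit vs DMSO; parallel SRB (0.1% SRB, 10% TCA fix, 560 nm) for cytotoxicity.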

[4] = read-out: Monocyte Chemoattractant Protein-1 (MCP1), CCL2 (gene 6347); experiment: BSK_3C_MCP1: BioMAP Diversity Plus: 3C Assay for Monocyte Chemoattractant Protein-1 (MCP1) Biomarker Activity (AID 2283017); conditions: primary human endothelial cells (HUVEC); actives raise or lower the signal
Summary of the method: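 MCP-1 was measured by ELISA 24 h after dosing in primary HUVEC 3C cultures and fitted in both directions relative to DMSO; cytotoxicity was checked by SRB total-protein staining in parallel wells.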

[5] = read-out: Monocyte Chemoattractant Protein-1 (MCP1), CCL2 (gene 6347); experiment: BSK_4H_MCP1: BioMAP Diversity Plus: 4H Assay for Monocyte Chemoattractant Protein-1 (MCP1) Biomarker Activity (AID 2283018); conditions: primary human endothelial cells (HUVEC); actives raise or lower the signal
Summary of the method: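 ELISA read-out of MCP-1 from human vascular endothelial primary cells taken at 24 hours after compound exposure. Activity was fitted in both directions relative to DMSO, which served as negative control.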

[6] = read-out: Human Leukocyte Antigen - DR isotype (HLADR), HLA-DRA (gene 3122); experiment: BSK_3C_HLADR: BioMAP Diversity Plus: 3C Assay for Human Leukocyte Antigen - DR isotype (HLADR) Biomarker Activity (AID 2283019); conditions: primary human endothelial cells (HUVEC); actives raise or lower the signal
Summary of the method: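 Bidirectional fitting against DMSO was applied to the HLA-DR ELISA signal from human umbilical vein endothelial cells, 24 h post-dose. Cytotoxicity came from parallel SRB total-protein staining; 3C proliferation was counted by SRB at 48 h.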

[7] = read-out: Monokine induced gamma interferon (MIG), CXCL9 (gene 4283); experiment: BSK_3C_MIG: BioMAP Diversity Plus: 3C Assay for Monokine induced gamma interferon (MIG) Biomarker Activity (AID 2283021); conditions: primary human endothelial cells (HUVEC); actives raise or lower the signal;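 on AC50: MIG protein level measured by immunoassay in the treated endothelial cultures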
Summary of the method: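 Read-out is ELISA detection of MIG on human umbilical vein endothelial cells, taken 24 h after dosing. Gain or loss of signal was scored relative to DMSO controls using bidirectional curve fitting.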

[8] = biological target: human Vitamin D Receptor (VDR), VDR (gene 7421) (UniProt P11473); experiment: ATG_VDR_TRANS: Attagene TRANS-FACTORIAL HepG2 Assay for human Vitamin D Receptor (VDR) (AID 2283022; active means hit-call score of the fitted dose curve at least 0.9, where 1 is the maximum)
Summary of the method: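 Transactivation by an exogenous VDR-Gal4 chimera in transiently transfected HepG2 cells was measured as reporter transcript level 24 hours after chemical treatment. RT-PCR products were analysed by capillary electrophoresis and fitted in the positive direction relative to DMSO.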

[9] = read-out: Interleukin-8 (IL8), CXCL8 (gene 3576); experiment: BSK_3C_IL8: BioMAP Diversity Plus: 3C Assay for Interleukin-8 (IL8) Biomarker Activity (AID 2283020); conditions: primary human endothelial cells (HUVEC); actives raise or lower the signal
Summary of the method: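 ELISA read-out of IL-8 from human umbilical vein endothelium, measured 24 h after chemical dosing. Activity is expressed relative to DMSO negative control, with both increases and decreases fitted.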

Measured: AC50

Sequence of human Vitamin D Receptor (VDR), VDR (gene 7421) (P11473 whole entry, looked up, the tested form may be a part): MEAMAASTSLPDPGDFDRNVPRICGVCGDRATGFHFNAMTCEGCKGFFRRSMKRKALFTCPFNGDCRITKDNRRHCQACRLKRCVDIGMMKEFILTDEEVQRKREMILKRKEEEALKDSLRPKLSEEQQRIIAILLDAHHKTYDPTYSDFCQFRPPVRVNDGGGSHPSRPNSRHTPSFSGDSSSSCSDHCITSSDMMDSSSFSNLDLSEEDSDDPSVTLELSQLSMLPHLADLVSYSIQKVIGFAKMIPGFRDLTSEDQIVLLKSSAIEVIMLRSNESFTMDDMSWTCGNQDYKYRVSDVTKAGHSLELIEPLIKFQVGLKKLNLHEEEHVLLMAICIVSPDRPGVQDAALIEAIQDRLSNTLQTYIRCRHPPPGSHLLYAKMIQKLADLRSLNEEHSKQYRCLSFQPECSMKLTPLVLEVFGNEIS
Sequence of E-selectin (Homo sapiens) (P16581 whole entry, looked up): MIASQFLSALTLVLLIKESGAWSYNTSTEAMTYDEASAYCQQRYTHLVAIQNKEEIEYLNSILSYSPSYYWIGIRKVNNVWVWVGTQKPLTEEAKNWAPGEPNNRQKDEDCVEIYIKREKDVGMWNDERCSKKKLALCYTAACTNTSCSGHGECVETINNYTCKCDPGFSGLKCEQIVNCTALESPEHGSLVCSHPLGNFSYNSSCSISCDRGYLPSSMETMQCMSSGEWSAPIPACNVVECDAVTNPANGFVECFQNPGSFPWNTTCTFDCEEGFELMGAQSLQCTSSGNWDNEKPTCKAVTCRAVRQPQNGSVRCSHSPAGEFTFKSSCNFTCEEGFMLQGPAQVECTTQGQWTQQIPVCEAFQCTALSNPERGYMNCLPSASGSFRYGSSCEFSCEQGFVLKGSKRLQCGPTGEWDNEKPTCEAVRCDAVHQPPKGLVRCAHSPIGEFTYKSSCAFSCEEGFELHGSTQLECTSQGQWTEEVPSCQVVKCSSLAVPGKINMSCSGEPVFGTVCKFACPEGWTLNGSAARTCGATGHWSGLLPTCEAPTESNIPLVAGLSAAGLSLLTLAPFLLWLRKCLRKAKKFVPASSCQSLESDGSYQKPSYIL
Sequence of human Thyroid Receptor alpha (THRa1), THRA (gene 7067) (P10827 whole entry, looked up, the tested form may be a part): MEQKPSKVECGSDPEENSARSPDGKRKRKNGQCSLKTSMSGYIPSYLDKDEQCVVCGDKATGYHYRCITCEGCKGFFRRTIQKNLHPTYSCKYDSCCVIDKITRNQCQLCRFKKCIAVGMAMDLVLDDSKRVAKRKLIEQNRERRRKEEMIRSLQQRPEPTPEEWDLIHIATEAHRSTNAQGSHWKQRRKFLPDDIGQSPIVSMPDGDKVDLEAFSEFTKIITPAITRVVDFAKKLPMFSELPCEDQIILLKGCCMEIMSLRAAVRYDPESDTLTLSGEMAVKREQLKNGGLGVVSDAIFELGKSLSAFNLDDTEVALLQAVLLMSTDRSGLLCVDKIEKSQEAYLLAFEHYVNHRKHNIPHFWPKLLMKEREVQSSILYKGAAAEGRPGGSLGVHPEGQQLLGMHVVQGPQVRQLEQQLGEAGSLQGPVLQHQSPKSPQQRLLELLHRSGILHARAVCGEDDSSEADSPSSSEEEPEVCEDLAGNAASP

Oc1ccc(Cc2ccccc2O)cc1
not listed: [9]
inactive: all other assays above

C[C@]12CC[C@@H]3c4ccc(O)cc4CC[C@H]3[C@@H]1C[C@@H](O)[C@@H]2O
not listed: [9]
inactive: all other assays above

CC(C)(c1ccc(Oc2ccc(N)cc2)cc1)c1ccc(Oc2ccc(N)cc2)cc1
inactive: [1]

Cc1cc(C(C)(C)C)c(O)c(C(C)(C)C)c1
inactive: [1]

CCc1cccc(CC)c1N(COC)C(=O)CS(=O)(=O)O
inactive: [1]

CC(O)COc1ccccc1 (stereo unspecified)
inactive: [1]

O=C1OC(=O)C(F)(F)C1(F)F
inactive: [1]

Oc1cc2ccccc2cc1O
not listed: [8]
inactive: all other assays above

FC1(F)C=CC(F)(F)C1(F)F
inactive: [1]

OCCN1CN(CCO)CN(CCO)C1
active: [2] 34.1 µM | [3] 4.12 µM | [4] 31.1 µM | [5] 35.5 µM | [6] 28 µM | [7] 36.6 µM
inactive: [1] | [8]

Oc1c(Cl)cc(Cl)cc1Sc1cc(Cl)cc(Cl)c1O
inactive: [1] | [8]
active: [2] 31.1 µM and 29.8 µM | [3] 7.68 µM and 8.04 µM | [4] 36.2 µM and 35.9 µM | [5] 9.13 µM and 5.86 µM | [6] 15.5 µM and 22.3 µM

CC(=O)Nc1ccc(O)cc1
not listed: [8] | [9]
inactive: all other assays above

Cc1cccc2c1ccc1ccccc12
active: [3] 5.56 µM | [6] 20 µM
not listed: [9]
inactive: all other assays above

O=P(O)(O)CCC(F)(F)C(F)(F)C(F)(F)C(F)(F)C(F)(F)C(F)(F)F
not listed: [8]
inactive: all other assays above

CC(C)(C)C1CCCCC1O (stereo unspecified)
inactive: [1]

CN(CCO)S(=O)(=O)C(F)(F)C(F)(F)C(F)(F)C(F)(F)C(F)(F)C(F)(F)C(F)(F)C(F)(F)F
not listed: [8] | [9]
inactive: all other assays above

NC(=NCCCCCCN=C(N)/N=C(\N)Nc1ccc(Cl)cc1)/N=C(\N)Nc1ccc(Cl)cc1
active: [1] 8.56 µM and 6.83 µM | [2] 7.27 µM | [3] 4.74 µM | [4] 5.59 µM | [5] 1.47 µM | [6] 4.82 µM | [7] 9.77 µM
inactive: [1]

CCC(=O)C=Cc1ccc(OC)cc1
inactive: [1]

O=C1OC(=O)c2cc(-c3ccc4c(c3)C(=O)OC4=O)ccc21
inactive: [1]

CCCCCCC(C)(C)C(=O)O
inactive: [1]

CCCCCCCCCCCC[N+](C)(C)Cc1ccccc1
inactive: [1]

O=C1OC2(c3ccccc31)c1cc(I)c(O)c(I)c1Oc1c2cc(I)c(O)c1I
active: [2] 5.74 µM | [3] 4.58 µM | [4] 6.03 µM | [5] 4.8 µM | [6] 6.51 µM
inactive: [1] | [7] | [8]
